The list is not random: actives were taken first. Their share in the collection is about 3.4%.
HSF1 inhib – HSF1 inhibition. AID 2098. 300,000 tested, 0.77% active. NIH3T3-HGL HSE-luciferase, MG132-induced, luminescence 8 h; hits give low values. activity change, negative = inhibition, % at 7.5 µM (by protocol);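 active = more than half of replicate wells show activity change below -50%, luminescence cut by over half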;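 also: luciferase reports HSF-1 transcriptional activity via heat shock element; 0% = median of DMSO wells and -100% = zero luminescence signal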
Vif imaging – HIV Vif inhibition. HEK293T cells, Vif self-association by quenched fluorescence, imaging, 24 h. inhibition, % at 7.49 µM. 340,000 tested, 0.35% active; in the data active = inhibition above about 50%, passing the limit was not always enough
esBAF inh – SWI/SNF esBAF complex inhibition. 350,000 tested, 2% active. reporter increase, % at 12.5 µM. mouse ES cells, Bmi1-luciferase knock-in reporter, 24 h; 100% = twice the neutral-well signal. AID 602393; in the data active = activation above about 40%;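 also: 0% = median of the plate's neutral control wells and 100% = double that signal; a rise in the Bmi1 reporter signal indicates esBAF inhibition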
HSF1 activator – increases HSF-1 driven luciferase reporter signal. activation, % at 9 µM. NIH3T3-HGL HSF-1 luciferase reporter, MG132, 8 h; 100% = twice DMSO control signal. AID 504408. 300,000 tested, 1.7% active;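 active = mean replicate activation of at least 50% with a set share of replicates each reaching 50%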;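 also: 0% = median of the neutral control wells and 100% = twice that signal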
* = called active by the depositor.

`CN(CC(=O)N1CCCCCC1)S(=O)(=O)c1ccc(F)cc1` gave HSF1 inhib 9.2, Vif imaging 8.8, esBAF inh 54.2* and HSF1 activator -3.4.
CC(C)NC(=O)Nc1ccc2c(c1)C(=O)N([C@H](C)CO)C[C@H](C)[C@H](CN(C)CC1CC1)OCCCC[C@@H](C)O2 was read as esBAF inh -1.9.
Screening Clc1ccc(Nc2nc(-c3ccncc3)cs2)cc1 returned HSF1 inhib 4.8, Vif imaging 13.8, esBAF inh 29.5 and HSF1 activator 17.8.
For COc1cccc(CNC(=O)C[C@H]2CC[C@@H](NC(=O)C3CCOCC3)[C@H](CO)O2)c1 the results were esBAF inh 0.6.
`Cc1cc(C(=O)COC(=O)c2ccccc2O)c(C)n1Cc1cccs1` gave HSF1 inhib -89.7*, Vif imaging -20.0, esBAF inh -81.8 and HSF1 activator -90.4.
For COc1cccc(C(=O)NCCS(=O)(=O)NCCc2ccccc2)c1 the results were HSF1 inhib 33.7, Vif imaging 8.9, esBAF inh 39.7 and HSF1 activator 58.6*.
Screening O=C(Nc1cccc(Cl)c1)N1CCN(Cc2ccccc2)CC1 returned HSF1 inhib 3.4, Vif imaging 16.6, esBAF inh 73.7* and HSF1 activator 24.8.
`O=C(C[C@@H]1CC[C@H](NC(=O)Nc2cccc(F)c2)[C@H](CO)O1)NCC1CCCCC1` gave esBAF inh 6.6.
CCOC(=O)c1cnc2cc(-c3ccc(Cl)cc3)nn2c1N was read as HSF1 inhib 16.4, Vif imaging 4.1, esBAF inh 67.5* and HSF1 activator 18.0.
For COc1cccc(NC(=O)N[C@H]2C=C[C@@H](CC(=O)N3CCCCC3)O[C@H]2CO)c1 the results were esBAF inh 5.1.
`C[C@@H]1CN([C@@H](C)CO)C(=O)c2cc(NC(=O)Cc3ccccc3)ccc2O[C@@H](C)CCCCO[C@@H]1CN(C)CC1CCCCC1` gave esBAF inh -3.8.
O=C(C[C@H]1C=C[C@H](NC(=O)CN2CCOCC2)[C@H](CO)O1)NC1CCC1 was read as esBAF inh 2.7.
`CCc1ccc(NC(=O)c2ccc3nc(N)sc3c2)cc1` gave HSF1 inhib 8.7, Vif imaging -2.1, esBAF inh 49.8* and HSF1 activator 24.2.
`C[C@H](CO)N1C[C@H](C)[C@H](CN(C)Cc2ccccn2)Oc2cc(C3=CCCCC3)ccc2S1(=O)=O` gave esBAF inh -0.6.
Clc1ccc(-c2ccc(CN3CCCCC3)o2)cc1 was read as HSF1 inhib 4.8, Vif imaging 12.9, esBAF inh 11.1 and HSF1 activator 2.0.
Cc1ccc(C2=N/C(=C\c3c(C)nn(-c4ccccc4)c3N3CCCC3)C(=O)O2)cc1 was read as HSF1 inhib -2.5, Vif imaging -0.7, esBAF inh -0.4 and HSF1 activator 12.4.
Screening O=C(O)c1cc(/C=N\O)ccc1OCc1ccccc1 returned HSF1 inhib -0.5, Vif imaging -3.0, esBAF inh 6.9 and HSF1 activator 5.5.
Screening O=c1[nH]c2ccccc2cc1-c1nnn(-c2ccc(F)cc2)n1 returned HSF1 inhib 12.2, Vif imaging -2.3, esBAF inh 78.9* and HSF1 activator 24.2.
Cc1onc(-c2ccccc2)c1C(=O)Nc1sc2c(c1C(N)=O)CCC2 was read as HSF1 inhib -59.3*, Vif imaging -4.9 and HSF1 activator -66.0.
For COc1cc(NC(=O)C(C)C)ccc1NC(=O)c1cc2ccccc2o1 the results were HSF1 inhib 29.6, Vif imaging -4.6, esBAF inh 60.0* and HSF1 activator 49.0.
For CC(/C=C1\SC(=O)N(CCCC(=O)O)C1=O)=C\c1ccccc1 the results were HSF1 inhib -72.7*, Vif imaging -2.2, esBAF inh -82.8 and HSF1 activator -78.3.
O=C(Nc1ccccc1C(=O)N1CCCCCC1)c1ccccc1 was read as HSF1 inhib -8.7, Vif imaging 70.8* and HSF1 activator -11.8.
For CC(=O)Nc1cccc(N(C)S(C)(=O)=O)c1 the results were HSF1 inhib -1.8, Vif imaging 4.6, esBAF inh 4.7 and HSF1 activator -17.5.
Screening CCC(=O)N1CCN(c2ccc(NC(=O)COc3ccc(CC)cc3)cc2)CC1 returned HSF1 inhib 27.0, Vif imaging 5.1, esBAF inh -0.1 and HSF1 activator 67.2*.
Screening Nc1nnc(/C=C/c2ccccc2Cl)s1 returned HSF1 inhib 34.9, Vif imaging inconclusive and HSF1 activator 69.6*.
N#C/C(=N\Nc1ccc(Br)cc1)C(=N)N1CCOCC1 was read as HSF1 inhib 16.5, Vif imaging 3.4, esBAF inh 56.1* and HSF1 activator 34.0.
`COc1ccc(-n2c(C)c(C)c3c(N)ncnc32)cc1` gave HSF1 inhib -57.3*, Vif imaging -18.4, esBAF inh -8.6 and HSF1 activator -68.6.
`COc1cc(/C=N/NC(=O)c2cc3ccccc3cc2O)ccc1OCCN1CCCCC1` gave HSF1 inhib -7.7, Vif imaging -2.8, esBAF inh 0.7 and HSF1 activator -7.3.
Screening O=C1c2ccccc2NC(c2ccccc2)N1/N=C/c1ccccc1 (centres undefined) returned HSF1 inhib 27.4, Vif imaging 4.5, esBAF inh -33.3 and HSF1 activator 43.2.
`CN(CC(=O)N1CCCCCC1)S(=O)(=O)c1ccccc1` gave HSF1 inhib 3.3, Vif imaging -3.5, esBAF inh 57.2* and HSF1 activator 18.5.
For COC(=O)c1cc(OC)c(OC)cc1NC(=S)N1CCCC1 the results were HSF1 inhib 26.2, Vif imaging 12.7 and HSF1 activator 62.4*.
COc1ccc(CCNS(=O)(=O)CCNC(=O)c2ccccc2)cc1 was read as HSF1 inhib 0.0, Vif imaging 5.5, esBAF inh 3.8 and HSF1 activator 7.0.
For FC(F)(F)c1ccccc1Cc1c(-c2ccc(Cl)cc2)nc2ccc(Cl)cn12 the results were esBAF inh 64.4*.
Screening O=C(Nc1cccnc1)c1ccc(Br)s1 returned HSF1 inhib -0.9, Vif imaging 10.9, esBAF inh 32.3 and HSF1 activator -1.7.
CNC[C@@H]1OCCCC[C@@H](C)Oc2ccc(NC(=O)CCC(F)(F)F)cc2C(=O)N([C@@H](C)CO)C[C@H]1C was read as esBAF inh -5.7.
For C[C@@H]1CN([C@H](C)CO)C(=O)c2ccccc2-c2ccccc2CO[C@H]1CN(C)C(=O)Nc1ccnc(N2CCOCC2)c1 the results were esBAF inh 0.8.
Cn1c(CCN2CCCCC2)nc2cc(NS(=O)(=O)c3ccc(Cl)cc3)ccc21 was read as HSF1 inhib 24.5, Vif imaging 19.0, esBAF inh 0.5 and HSF1 activator 61.6*.
`C[C@H](CO)N1C[C@H](C)[C@@H](CN(C)CC2CC2)Oc2ccc(NC(=O)Cc3ccccc3)cc2CC1=O` gave esBAF inh 4.4.
